Screens deposited in PubChem by several laboratories.
TWEAK-Fn14 inh – blocks TWEAK-Fn14 interaction in a reporter cell assay; inhibition, % at 10 µM; actives 2% (n = 360,000); AID 1159606; TWEAK-stimulated Fn14 reporter cells, luciferase luminescence, 8 h; in the data active = inhibition above about 50%
TROY signal inh – inhibitors of TROY-dependent NF-kB signaling | Q293 LMP1-TROYcd NF-kB luciferase reporter, 4 h | inhibition, % at 10 µM | actives 0.98% (n = 360,000) | AID 1347056;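 active = compounds whose plate-normalised and pattern-corrected inhibition of the luciferase reporter signal at the single screening dose is 50% or more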
EBV LMP1 NFkB – reduces LMP1-driven NF-kappaB luciferase signal; inhibition, % at 12.5 µM; LMP1-induced NF-kappaB luciferase reporter cells, luminescence; actives 0.69% (n = 350,000); AID 504558; in the data active = inhibition above about 41%;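 note: 0% = neutral control wells and 100% = reference inhibitor control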
TRPM1 prom inh – inhibitors of MITF-driven TRPM1 promoter in melanoma cells. inhibition, % at 12.5 µM. SK-MEL-5 TRPM1 promoter luciferase, 24 h. AID 488899. actives 0.83% (n = 330,000);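 active = mean inhibition across replicates of 60% or more, whatever share of single replicates reaches that level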
MITF act – activators of MITF-driven TRPM1 promoter activity in SK-MEL-5 cells; SK-MEL-5 TRPM1-promoter luciferase, 24 h; % of positive control, neutral wells = 0; activation, % at 12.5 µM; actives 0.75% (n = 300,000); AID 588334;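 active = mean activation of at least 80% with every replicate also reaching 80%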;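 note: 0% = neutral control wells and 100% = parthenolide positive control wells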
LGR2 antag – Drosophila LGR2 receptor signaling inhibition. inhibition, % at 9.99 µM. HEK293 LGR2, CRE-luciferase, bursicon-stimulated, 4 h. actives 0.35% (n = 380,000);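 active = drop in luminescence signal, shown as inhibition above about 50% in the replicate tests, limit read from the data, passing the limit was not always enough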;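 note: agonist challenge used bursicon conditioned medium at about half maximal strength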
Numbers without * were called inactive; . = no result shown. This is a sample that favours compounds with a hit; in the whole collection about 3% have one here.

SMILES	TWEAK-Fn14 inh	TROY signal inh	EBV LMP1 NFkB	TRPM1 prom inh	MITF act	LGR2 antag
Cc1nc(NCCc2cnc[nH]2)c2oc3ccccc3c2n1	-10.8	-9.4	-3.4	-1.6	-2.2	5.5
COc1cc2ccccc2cc1C(=O)NCC(c1cccs1)N(C)C (stereo not given)	-33.7	-35.8	-123.6	-126.3	122.9*	-43.4
COc1cccc(C2Nc3ccc4ccccc4c3C3=C2C(=O)CCC3)c1O (stereo not given)	-2.0	9.8	15.0	64.4*	-61.4	3.1
COCC(=O)N(C)C[C@@H]1Oc2cc(-c3ccncc3)ccc2S(=O)(=O)N([C@@H](C)CO)C[C@@H]1C	.	.	.	.	.	2.2
Nc1ccc(Nc2nc(-c3ccncc3)cs2)cc1	18.6	-14.7	-2.2	-115.4	120.2*	-29.8
CC(C)c1ccc(C2c3[nH]c4ccccc4c3C[C@H]3C(=O)N(c4ccccc4C(=O)N4CCC[C@@H]4C(=O)O)C(=O)N23)cc1 (stereo not given in full)	34.2	66.4*	4.2	12.5	-9.9	-11.9
C[C@H]1CN([C@@H](C)CO)C(=O)Cc2cc(NS(=O)(=O)c3ccccc3)ccc2O[C@@H]1CN(C)C(=O)Nc1ccc(F)cc1	.	.	.	.	.	-3.9
CC(C)NC(=O)N(C)C[C@@H]1OCCCC[C@@H](C)Oc2ccc(N(C)C)cc2C(=O)N([C@@H](C)CO)C[C@H]1C	.	.	.	.	.	-15.5
COc1cccc(/C=N/NC(=O)c2nc(-c3ccccc3)cc(-c3ccccc3)n2)c1O	51.0*	8.4	-8.1	13.6	-13.9	23.6
CCCC#Cc1cnc2c(c1)C(=O)N([C@H](C)CO)C[C@@H](C)[C@@H](CN(C)C(=O)Nc1ccc(OC)cc1)O2	.	.	.	.	.	13.0
Cc1nc2ccc(N)cc2c(=O)n1Cc1ccc(Cl)cc1	-25.0	9.3	-4.1	-14.7	15.3	.
O=C(N/N=C\c1ccccn1)C1COc2cc3ccccc3cc2O1 (stereo not given)	73.4*	-10.6	-3.9	-3.3	.	.
CCN1CCN(c2ncnc3c2cnn3-c2ccccc2)CC1	-14.5	-63.2	-27.2	-82.0	86.9*	-47.1
O=C(/C=C\c1ccco1)NC(=S)Nc1ccccc1O	-10.9	-1.4	-10.8	-68.6	87.8*	12.2
CC1(C)CC(=O)c2c(O)cc(OCC(=O)Nc3ccc(S(N)(=O)=O)cc3)cc2O1	20.3	11.9	6.3	-5.7	6.9	12.3
Cc1ccc(CS(=O)(=O)c2ccc(C(=O)N3CCN(c4ccccn4)CC3)cc2[N+](=O)[O-])cc1	50.3*	41.5	18.4	16.2	-14.1	21.7
CCC(CO)[n+]1c(C)cc(/C=C2\Sc3ccccc3N2Cc2ccccc2)cc1C (stereo not given)	-3.5	-47.3	-2.9	81.8*	-81.3	-52.0
CCOC(=O)[C@@H]1[C@H]2COc3cc(OC)ccc3[C@H]2N2C(=O)N(c3ccc(C(F)(F)F)cc3)C(=O)[C@]12C	74.4*	38.9	0.6	-3.1	1.3	11.1
O=C(/C=C/c1ccco1)NC(=S)Nc1ccccc1O	7.8	-14.8	-17.3	-46.0	48.2	-3.1
CN(C(=O)COC(=O)c1nc(Cl)c(Cl)c(Cl)c1Cl)C1CCS(=O)(=O)C1 (stereo not given)	94.0*	57.4*	-136.8	94.4*	-93.4	102.9*
CC(C)OC(=O)N(C)C[C@@H]1OCc2ccccc2-c2ccccc2C(=O)N([C@H](C)CO)C[C@@H]1C	.	.	.	.	.	-9.3
COc1ccc(CNC(=O)N(C)C[C@H]2OCc3ccccc3-c3ccccc3C(=O)N([C@H](C)CO)C[C@H]2C)cc1	.	.	.	.	.	19.2
Cc1ccc(-c2cn3nc(C)c(C)nc3n2)cc1	-9.2	-0.2	63.5*	63.8*	-62.5	.
C[C@H]1CN([C@@H](C)CO)C(=O)c2cccc(N(C)C)c2O[C@H]1CN(C)C(=O)NC1CCCCC1	.	.	.	.	.	5.9
FC(F)(F)c1ccc(-c2csc(-c3ccno3)n2)cc1	-16.8	-39.3	-21.7	-12.7	.	-46.6
SMILES	TWEAK-Fn14 inh	TROY signal inh	EBV LMP1 NFkB	TRPM1 prom inh	MITF act	LGR2 antag
COc1ccc(/C=C(\NC(=O)c2ccc(OC)cc2)C(=O)Nc2cccc(C(=O)O)c2)cc1	-2.7	-23.1	3.2	-4.2	3.0	-9.2
Oc1[nH]c2ccccc2c1N=NC(=S)N1CCOCC1	103.8*	1.3	4.5	92.5*	-91.9	.
Cc1cccc(CN2C(=O)/C(=C\c3ccc(C(=O)NCCCN4CCN(C)CC4)cc3)Oc3ccccc32)c1	-173.5	-11.0	-1.5	94.0*	-93.7	8.8
Cc1cccc(C(=O)Oc2ccc(/C=N/O)cc2)c1	-28.3	-65.9	-34.1	-128.8	126.6*	-67.3
Clc1ccc(Nc2nc(-c3ccncc3)cs2)cc1	-2.9	-34.7	-16.4	-76.5	75.8	.
Clc1ccc(-c2nnc(-c3ccc(Br)o3)o2)c(Cl)c1	-7.0	-39.5	-25.6	-119.3	125.9*	-48.2
